The results in this text go back to PubChem BioAssay (NCATS).

The structures appear in SMILES notation. Inconclusive results are not listed. Unmarked numbers belong to inactive results. Activity calls are given as the source filed them. Calls follow the shape of the dose curve; as a rule, active = well fitted curve in the direction sought with a large enough effect; inconclusive = small, poorly fitted or top-dose-only effect, or another doubt; inactive = no such curve, though single readings can be large; an effect the other way counts as inactive or inconclusive. Square brackets hold non-standard residues; d marks the D form. Peptide text beside a SMILES is read from it. PhLac = O=C(O)[CH](O)Cc1ccccc1; NMeV = CN[CH](C(=O)O)C(C)C

The target in test [1] is Cellular tumor antigen p53 (Homo sapiens) (UniProt P04637). The test is described as follows: Primary qHTS for small molecule compounds that upregulate eGFP-tagged delta133p53alpha (in N-terminal) cells. (AID 2060322). Also: nearly all actives have a fitted effect of over 75% in size. Also: potency is read from the fitted curve at half-maximal effect.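 As to activation: cells pre-induced with doxycycline then dosed without doxycycline; series mostly up to about 56 µM; 0% = DMSO vehicle and 100% = reference activator.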 Conditions: NCI-H358 eGFP-delta133p53alpha fluorescence, 24 h; activation: stronger effect = higher value. The method, boiled down: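 NCI-H358 cells pre-induced 24 h with 10 ng/ml doxycycline for eGFP-delta133p53alpha, plated dox-free and exposed 24 h at 37C to titrated compounds. Fixed, Hoechst-stained; gated GFP peak intensity by laser scanning cytometry, normalized to DMSO (0%) and 57.5 uM 5-azacytidine (100%).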
Background: qHTS replaces the single test concentration by a dilution series.

The target in test [2] is Aldehyde dehydrogenase, mitochondrial (Homo sapiens) (UniProt P05091). Kind of test: qHTS for Inhibitors of the Aldehyde Dehydrogenase Family (ALDH2) Primary screen (AID 2061308).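 Also: plate controls were vehicle for no effect and reference inhibitor for full effect; nearly all actives have a fitted effect of over 55% in size.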
Test [3] has as its target Retinaldehyde dehydrogenase 3 (Homo sapiens) (UniProt P47895). The test is described as follows: qHTS for Inhibitors of the Aldehyde Dehydrogenase Family (ALDH1A3) Primary screen (AID 2061315).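 Also: plate controls were DMSO vehicle for no effect and reference inhibitor for full effect.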

Cellular tumor antigen p53 (Homo sapiens), sequence (P04637 whole entry, looked up): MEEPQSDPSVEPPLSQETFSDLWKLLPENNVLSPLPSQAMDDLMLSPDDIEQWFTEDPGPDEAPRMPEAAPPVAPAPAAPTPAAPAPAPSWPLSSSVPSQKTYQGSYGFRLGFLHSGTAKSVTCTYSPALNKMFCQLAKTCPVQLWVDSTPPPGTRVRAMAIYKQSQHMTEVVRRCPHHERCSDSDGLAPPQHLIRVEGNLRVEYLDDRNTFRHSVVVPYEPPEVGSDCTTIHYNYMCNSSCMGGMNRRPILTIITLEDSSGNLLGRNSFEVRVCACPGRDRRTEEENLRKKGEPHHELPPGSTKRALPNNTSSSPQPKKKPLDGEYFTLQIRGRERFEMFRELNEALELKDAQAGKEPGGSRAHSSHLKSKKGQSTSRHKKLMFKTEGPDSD

On to `C=C1C(=O)OC2/C=C(\CO)CC/C=C(\C=O)C(OC)C(OC(=O)C(C)CC)C12` (stereo not given), for which the activation in test [1] was -6.11%. Moreover, the Potency entry in test [2] and in test [3] was “inactive” each time.

With `CC(C)C(=O)OC[C@H]1O[C@H](O[C@H]2O[C@H](CO)[C@@H](O)[C@H](O)[C@H]2O)[C@H](O)[C@@H](O)[C@@H]1O`, in test [1], the activation was -6.11%. Also, the Potency entry in test [2] and in test [3] was “inactive” in each case.

On to `CC1(C)C2CC[C@@]34CC(CC[C@H]3[C@]2(C)CC[C@@H]1O[C@@H]1O[C@H](CO)[C@@H](O)[C@H](O)[C@H]1O)[C@](C)(O)C4` (stereo not given in full), for which the activation in test [1] was -22.1%. The Potency entry in test [2] and in test [3] was “inactive” in each case.

`CC1(C)CC[C@]2(C(=O)OC3OC(CO)C(O)C(O)C3O)CC[C@]3(C)C(=CCC4[C@@]5(C)CC[C@H](OC6OC(C(=O)O)C(O)C(OC7OC(CO)C(O)C(O)C7O)C6O)C(C)(C)C5CC[C@]43C)C2C1` (stereo not given in full): the activation in test [1] is -22.1%. The Potency result in test [2] and in test [3] was “inactive” each time.

In the case of `CC(C)[C@@](O)(c1ccc2cc(OC(F)F)c(OC(F)F)cc2c1)c1cn[nH]n1`, the activation in test [1] is -0.333%. Besides, the Potency entry in test [2] and in test [3] was “inactive” throughout.

Consider `O=C(C[C@@H]1C(C(=O)O)=CO[C@@H](O[C@@H]2O[C@H](CO)[C@@H](O)[C@H](O)[C@H]2O)/C1=C\CO)OCCc1ccc(O)cc1`, for which the activation in test [1] is 1.53%. For the same molecule, the Potency entry in test [2] and in test [3] was “inactive” in each case.

As for `COC(=O)C1=CO[C@@H](O[C@@H]2O[C@H](CO)[C@@H](O)[C@H](O)[C@H]2O)[C@H]2[C@@H]1C=C[C@@]21C=C([C@H](C)O)C(=O)O1`, the activation in test [1] is 13.4%. Besides, the Potency entry in test [2] and in test [3] was “inactive” in each case.

Regarding `CC1=CC[C@]2(C(=O)O[C@@H]3O[C@H](CO[C@@H]4O[C@H](CO)[C@@H](O[C@@H]5O[C@@H](C)[C@H](O)[C@@H](O)[C@H]5O)[C@H](O)[C@H]4O)[C@@H](O)[C@H](O)[C@H]3O)CC[C@]3(C)C(CCC4[C@@]5(C)C[C@@H](O)[C@H](O)[C@@](C)(CO)C5CC[C@]43C)C2C1C` (stereo not given in full), the activation in test [1] was -13%. The Potency entry in test [2] and in test [3] was “inactive” each time.

Consider `CC(C)=C1CC2[C@](C)(CC[C@@H](OC(=O)C3(C)OC3C)[C@@]2(C)O)CC1=O` (stereo not given in full), for which the activation in test [1] is -20.6%. For the same molecule, the Potency entry in test [2] and in test [3] was “inactive” throughout.

Regarding `COc1ccc(S(=O)(=O)Nc2cc(Cl)cc(Cl)c2OC)cc1N1CCNCC1`, the activation in test [1] is 8.04%. The Potency entry in test [2] and in test [3] was “inactive” each time.

For `CC(/C=C/C1(O)C(C)(C)CC(O)CC1(C)O)OC1OC(CO)C(O)C(O)C1O` (stereo not given), the activation in test [1] is -5.34%. For the same molecule, the Potency entry in test [2] and in test [3] was “inactive” throughout.

As for `Fc1ccc(N2CCCCC2)c(NC(=S)c2ccncc2)c1`, the activation in test [1] was -8.04%. The Potency result in test [2] and in test [3] was “inactive” throughout.

Regarding `CC(=O)O[C@@H]1C(O)C[C@@]2(C)C(CC[C@@H](C)C23Cc2c(O)cc4c(c2O3)CNC4=O)C1(C)C` (stereo not given in full), the activation in test [1] is -14.5%. The Potency result in test [2] and in test [3] was “inactive” throughout.

Take `FC(F)(F)c1cc(-c2ncn(/C=C\c3nnco3)n2)cc(C(F)(F)F)c1`: the activation in test [1] is 7.67%. Also, the Potency entry in test [2] and in test [3] was “inactive” throughout.

`CCC(C)/C=C(C)/C=C/c1cc2c(cn1)C(=O)C(C)(OC(C)=O)C(O)=C2Cl` (stereo not given): the activation in test [1] is -6.11%. Also, the Potency entry in test [2] and in test [3] was “inactive” each time.

As to `CC(=O)C1(C)CCC2C3C=C(C)C4=CC(=O)CCC4(C)C3CCC21C` (stereo not given), in test [1], the activation is -17%. Moreover, the Potency result in test [2] and in test [3] was “inactive” each time.

With `CN1CCN(C(=O)c2ccc(Nc3nccc(-c4cccs4)n3)cc2Cl)CC1`, the Potency in test [1] was 30.1 µM (active). Also, the Potency entry in test [2] and in test [3] was “inactive” each time.

As to `CC(CC12CCCN1C(=O)C1CCCN1C2=O)OC(N)=O` (stereo not given), in test [1], the activation is -18.3%. Besides, the Potency result in test [2] and in test [3] was “inactive” throughout.

With `CC(C)=CC/C=C(/C)[C@H]1CC[C@]2(C)[C@@H]1[C@H](O)CC1[C@@]3(C)CC[C@H](O)C(C)(C)[C@@H]3[C@@H](O[C@@H]3O[C@H](CO)[C@@H](O)[C@H](O)[C@H]3O[C@@H]3O[C@@H](C)[C@H](O)[C@@H](O)[C@H]3O)C[C@]12C` (stereo not given in full), the activation in test [1] is -7.63%. Also, the Potency entry in test [2] and in test [3] was “inactive” each time.

Consider `NC(=O)[C@H](Cc1ccccc1)NC(=O)[C@H](CCCN=C(N)N)NC(=O)C12CC3CC(CC(C3)C1)C2`, for which, in test [1], the activation is -9%. Besides, the activity change, negative = inhibition in test [2] was 0.973% [at 11.2 µM]; in test [3], -5.76% [at 11.2 µM].

For the molecule `COc1c(C)c(OCC=C(C)C)cc2c1C(=O)NC2=O`, the activation in test [1] was -12.2%. The Potency entry in test [2] and in test [3] was “inactive” in each case.

In the case of `CC12CC(c3ccoc3)OC(=O)C1CCC1(C)C2CCC(O)C1(C)O` (stereo not given), the activation in test [1] is 23.7%. For the same molecule, the Potency result in test [2] and in test [3] was “inactive” in each case.

As to `CC(=O)c1cc2c(cc1O)OC(C)(C)C=C2`, the activation in test [1] was 14.3%. In addition, the Potency entry in test [2] and in test [3] was “inactive” each time.

As for `CC(C)C(C(=O)N1CCCC1C(=O)O)N(C)C(=O)C(O)Cc1ccccc1` (stereo not given) (H-[PhLac]-[NMeV]-Pro-OH; configuration not given here), in test [1], the activation was 22.3%. The Potency result in test [2] and in test [3] was “inactive” each time.

For `CC1CC[C@]2(C(=O)O)CC[C@]3(C(=O)O)C(=CCC4[C@@]5(C)CC[C@H](O[C@@H]6O[C@H](CO)[C@@H](O)[C@H](O)[C@H]6O)C(C)(C)C5CC[C@]43C)C2C1C` (stereo not given in full), the activation in test [1] was 0.893%. Moreover, the Potency entry in test [2] and in test [3] was “inactive” in each case.
